{"source": "paper PMC4552634", "about": "“A New Set of Chemical Starting Points with Plasmodium falciparum Transmission-Blocking Potential for Antimalarial Drug Discovery” (PLoS ONE, 2015)", "note": "Among all 13,000 compounds or so, about 3,200 (25%) showed an effect of 50% or more. Some of the results follow."}
{"test_system": "P. falciparum stage V gametocytes", "set-up": "BacTiter-Glo ATP luminescence viability of purified stage V gametocytes in 384-well plates, per cent inhibition versus DMSO", "conditions": "48 h, 5 µM; inhibitor", "units": {"% Inhibition": "%"}}
{"smiles": "CCCCCN1CCC(NC(=O)c2ccc(C(=O)Nc3ccc(C(C)C)cc3)cc2)CC1", "note": "[TCMDC-136751]", "% Inhibition": 8.673}
{"smiles": "Cc1cccc2[nH]c(-c3ccc(-c4ccc(CNCc5ccccc5)cc4)s3)nc12", "note": "[TCMDC-132709]", "% Inhibition": -2.299}
{"smiles": "CC(Nc1nncc(-c2cccc(F)c2)n1)c1ccc(F)cc1", "note": "(stereo not drawn) [TCMDC-124683]", "% Inhibition": -23.73}
{"smiles": "O=C(c1ccc(-c2cccc(-c3nc4cc(F)ccc4[nH]3)c2)cc1)N1CCCCC1CN1CCC(O)C1", "note": "(stereo not drawn) [TCMDC-132344]", "% Inhibition": 80.27}
{"smiles": "O=C(Nc1ccc(C(=O)Oc2ccc3ccccc3c2)cc1)N[C@@H](Cc1ccc(O)cc1)C(=O)NC1CCN(Cc2ccc(O)cc2)C1", "note": "(stereo partly drawn) [TCMDC-135358]", "% Inhibition": -34.98}
{"smiles": "c1ccc2[nH]c(CN(Cc3nc4ccccc4[nH]3)Cc3nc4ccccc4[nH]3)nc2c1", "note": "[TCMDC-124132]", "% Inhibition": -49.22}
{"smiles": "CCCc1cc(O)c2c3c(c(=O)oc2c1)CN(C)CC3", "note": "[TCMDC-124226]", "% Inhibition": -5.24}
{"smiles": "NCc1ccc(CNCc2cccc(-c3ccc(-c4nc5cc(C(F)(F)F)ccc5[nH]4)cc3)c2)cc1", "note": "[TCMDC-132811]", "% Inhibition": 93.89}
{"smiles": "CN(C)CCCN1CCN(C(=O)c2cccc(-c3noc(C(F)(F)F)n3)c2)CC1", "note": "[TCMDC-132384]", "% Inhibition": -19.31}
{"smiles": "CS(=O)(=O)NCCCNCc1cccc(-c2cccc(-c3nc4ccc(F)cc4[nH]3)c2)c1", "note": "[TCMDC-133075]", "% Inhibition": -24.93}
{"smiles": "O=C(Nc1ccc(Cl)c(Cl)c1)N(Cc1ccccc1Br)C1CCNCC1", "note": "[TCMDC-141401]", "% Inhibition": 32.46}
{"smiles": "CCc1sc(N2CCN(C)CC2)nc1C(=O)NCCc1ccc(Cl)c(Cl)c1", "note": "[TCMDC-134296]", "% Inhibition": 25.24}
{"smiles": "Nc1nc(N)c2c(ccc3nn(C4CCCC4)cc32)n1", "note": "[TCMDC-137960]", "% Inhibition": -20}
{"smiles": "Cc1nc(NCc2ccccc2)cc(Nc2cc(NCc3ccccc3)nc(C)n2)n1", "note": "[TCMDC-137298]", "% Inhibition": 0.4033}
{"smiles": "CN1CCCC1CCOc1ccc2c(c1)N(C(=O)Nc1cc(Br)cc(C(F)(F)F)c1)CC2", "note": "(stereo not drawn) [TCMDC-140247]", "% Inhibition": 47.25}
{"smiles": "COCC(=O)N(Cc1ccccc1-c1cccc(CNCCc2ccccc2)c1)C1CCN(Cc2ccccc2)CC1", "note": "[TCMDC-140533]", "% Inhibition": 103.5}
{"smiles": "Cc1cc(N)nc2ccc(CNCCc3ccccc3Br)cc12", "note": "[TCMDC-138092]", "% Inhibition": 32.49}
{"smiles": "CCC(C)OC(=O)C1=C(C)NC2=C(C(=O)CC(c3ccc(OC)c(OC)c3)C2)C1c1cccc(O)c1", "note": "(stereo not drawn) [TCMDC-125634]", "% Inhibition": 29.96}
{"smiles": "COc1ccc2nccc([C@@H](O)CN3CCC(NCc4nc5c(cc4Cl)OCC(=O)N5)C(F)C3)c2c1", "note": "(stereo partly drawn) [TCMDC-141722]", "% Inhibition": 15.19}
{"smiles": "CCNc1cc(C(=O)N[C@@H](Cc2ccccc2)[C@H](O)CNC2(C)CCCCC2)cc(N2CCCCS2(=O)=O)c1", "note": "[TCMDC-134703]", "% Inhibition": 93.77}
{"smiles": "CN(C(=O)/C=C/c1ccccc1F)C1CCN(CCCCCNC(=O)/C=C/c2ccc(Cl)c(Cl)c2)CC1", "note": "[TCMDC-139992]", "% Inhibition": 46.22}
{"smiles": "CN(C)CCOc1ccc(-c2cc(-c3ccc(Cl)c(O)c3)c(-c3ccncc3)o2)cc1", "note": "[TCMDC-141254]", "% Inhibition": -18.41}
{"smiles": "O=C(Nc1ccc(CCNCCCc2ccccc2)cc1)Nc1ccc(Cl)c(Cl)c1", "note": "[TCMDC-140703]", "% Inhibition": 18.38}
{"smiles": "Cc1ccccc1C1CCN(C2CCC(NC(=O)/C=C/c3cccc(Cl)c3F)CC2)CC1", "note": "(stereo not drawn) [TCMDC-133513]", "% Inhibition": -35.56}
{"smiles": "Cc1cc(N[C@@H](CC(C)C)C(=O)Nc2ccccc2)nc(NCCc2ccc(F)cc2)n1", "note": "[TCMDC-134797]", "% Inhibition": 10.71}
{"smiles": "CN1CCCC(CN2CCN(Cc3cccc(-c4ccc(-c5nc6ccc(C(F)(F)F)cc6[nH]5)cc4)c3)CC2)C1", "note": "(stereo not drawn) [TCMDC-133882]", "% Inhibition": 68.4}
{"smiles": "CN1CCCc2ccc(NC(=O)c3cc(-c4ccc(Cl)cc4)cs3)cc2C1", "note": "[TCMDC-133946]", "% Inhibition": 39.01}
{"smiles": "C[C@@H](Oc1cc(-n2cnc3ccc(NC(=O)NC(C)(C)C)cc32)sc1C(N)=O)c1ccccc1Cl", "note": "[TCMDC-135806]", "% Inhibition": 66.79}
{"smiles": "O=C(/C=C/c1ccc(Cl)c(Cl)c1)NCCCCCN1CCC(NC(=O)Nc2ccc(F)c(Cl)c2)CC1", "note": "[TCMDC-135720]", "% Inhibition": -54.39}
{"smiles": "CCCc1ccc(NC(=O)c2ccc(CN3CCCN(Cc4ccc(OC)cc4)CC3)cc2)cc1", "note": "[TCMDC-136422]", "% Inhibition": 91.61}
{"smiles": "CCC(C)(C)c1ccc2nc(N)nc(N)c2c1C", "note": "[TCMDC-137829]", "% Inhibition": -16.15}
{"smiles": "Cc1sc(N2CCCCC2)nc1C(=O)Nc1ccc(F)cc1C(F)(F)F", "note": "[TCMDC-134301]", "% Inhibition": -22.08}
{"smiles": "O=C(c1ccccc1)N1CCC(CN2CCOC(c3ccccc3)(c3ccccc3)C2)CC1", "note": "[TCMDC-136346]", "% Inhibition": 86.1}
{"smiles": "COc1cccc(C2C(C(=O)Nc3ccccc3)=C(C)N=c3sc(=Cc4ccc(O)cc4)c(=O)n32)c1", "note": "(stereo not drawn) [TCMDC-125613]", "% Inhibition": -17.06}
{"smiles": "COc1c(CN2CCOCC2)cccc1-c1cc2c(-c3ccc(C(=O)O)c(C(C)C)c3)ccnc2[nH]1", "note": "[TCMDC-135049]", "% Inhibition": -0.2517}
{"smiles": "O=C1COc2ccccc2N1C/C=C(\\CN1CCC(c2ccccc2)CC1)c1cc(Cl)cc(Cl)c1", "note": "[TCMDC-134528]", "% Inhibition": -40.54}
{"smiles": "COc1ccc2nc(C)cc(NN=Cc3ccncc3)c2c1", "note": "[TCMDC-142017]", "% Inhibition": 88.79}
{"smiles": "Cc1ccc2nc(-c3ccccc3)cc(NN=Cc3cccnc3)c2c1", "note": "[TCMDC-142053]", "% Inhibition": -1.228}
{"smiles": "Cc1ccc2nc(C)cc(Nc3ccccc3O)c2c1", "note": "[TCMDC-123660]", "% Inhibition": -31.17}
